Laboratory results from PubChem BioAssay (Tox21).
Records with an inconclusive call do not appear. Activity calls are given as the source filed them. Unless noted, calls come from the whole dose curve; as a rule, active = well fitted curve in the direction sought with a large enough effect in the repeat runs; inconclusive = weak or mixed curves; inactive = no such curve, though single readings can be large; an effect the other way counts as inactive or inconclusive.

Columns and labels:
[1] = qHTS assay to identify aromatase inhibitors - cell viability counter screen (AID 743084);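 note: cells stimulated with testosterone during compound exposure; nearly all actives have a fitted effect of over 55% in size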
[2] = biological target: Aryl hydrocarbon receptor (Homo sapiens) (UniProt P35869); experiment: qHTS assay to identify small molecule that activate the aryl hydrocarbon receptor (AhR) signaling pathway (AID 743085);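 note: HG2L7.5c1 human HepG2 liver cells with stably integrated DRE-driven firefly reporter; series mostly up to about 70 µM; nearly all actives have a fitted effect of over 15% in size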
Method in brief: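 24 h compound exposure, 37C, HepG2-derived HG2L7.5c1 cells with DRE-responsive luciferase. Readouts: fluorescence viability, then luminescence at room temperature after 30 min.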

[3] = qHTS assay to identify small molecule that activate the aryl hydrocarbon receptor (AhR) signaling pathway - cell viability counter screen (AID 743086);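 note: HepG2 liver cells carrying the AhR DRE luciferase reporter; series mostly up to about 70 µM; nearly all actives have a fitted effect of over 45% in size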
Method in brief: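 HepG2-AhR-luc (HG2L7.5c1) cells, 4000/well, treated 24 h at 37 C with compound; viability measured as CellTiter-Fluor fluorescence after 30 min in the same wells as the luciferase read.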

[4] = biological target: Peroxisome proliferator-activated receptor gamma (Homo sapiens) (UniProt P37231); experiment: qHTS assay to identify small molecule antagonists of the peroxisome proliferator-activated receptor gamma (PPARg) signaling pathway (AID 743191; calls by dose curve; note: series mostly up to about 63 µM; nearly all actives have a fitted effect of over 30% in size)
Method in brief: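 GeneBLAzer PPARg UAS-bla HEK293H cells, 5 h post-plating, exposed to compounds 17 h at 37C. LiveBLAzer B/G FRET substrate added for 1 h at room temperature; beta-lactamase reporter read by fluorescence intensity.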

[5] = qHTS assay for small molecule agonists of the antioxidant response element (ARE) signaling pathway (AID 743202; active = well fitted activation curve with a large enough effect in the signal ratio in the repeat runs, not every such curve was filed as active; the % refers to the signal ratio)
Method in brief: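 HepG2 ARE-bla cells; 16 h treatment at 37 C; FRET-based beta-lactamase fluorescence read after 2 h substrate incubation at room temperature.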

[6] = qHTS assay for small molecule agonists of the antioxidant response element (ARE) signaling pathway - cell viability counter screen (AID 743203; calls by dose curve; note: nearly all actives have a fitted effect of over 55% in size)
Method in brief: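 Viability counter screen: CellTiter-Glo luminescence, read after 30 min at room temperature, in ARE-bla HepG2 wells. Compound exposure lasted 16 h at 37C/5% CO2, following a 5 h pre-incubation of the cells after plating.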

[7] = qHTS assay for small molecule activators of the heat shock response signaling pathway - cell viability counter screen (AID 743209); note: nearly all actives have a fitted effect of over 50% in size
Method in brief: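 Cytotoxicity counter screen run in the same wells as the heat-shock bla reporter assay: HeLa HSE-bla cells, 5 h compound exposure at 37 C, viability read by CellTiter-Glo luminescence.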

[8] = qHTS assay for small molecule activators of the heat shock response signaling pathway (AID 743210; active = well fitted activation curve with a large enough effect in the signal ratio in the repeat runs, with a control signal flat, not every such curve was filed as active; the % refers to the signal ratio;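 note: HeLa cells with beta-lactamase reporter driven by heat shock elements; series mostly up to about 63 µM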)
Method in brief: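 Following overnight attachment, HSE-bla HeLa cells received test compounds for 5 h at 37 C; beta-lactamase activity was then detected via FRET substrate fluorescence.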

[9] = qHTS assay to identify small molecule agonists of the peroxisome proliferator-activated receptor delta (PPARd) signaling pathway - cell viability counter screen (AID 743211); note: nearly all actives have a fitted effect of over 55% in size
Method in brief: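 Luminescent ATP viability assay (CellTiter-Glo, 30 min RT) in UAS-bla HEK293H cells carrying the PPAR delta reporter construct, 3000 cells/well, after a 17 h compound treatment at 37 C.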

[10] = biological target: Peroxisome proliferator-activated receptor delta (Homo sapiens) (UniProt Q03181); experiment: qHTS assay to identify small molecule agonists of the peroxisome proliferator-activated receptor delta (PPARd) signaling pathway (AID 743212; calls by dose curve)
Method in brief: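 Tox21 library screened in GeneBLAzer PPARd UAS-bla HEK293H cells. After compound treatment at 37 C, a FRET-based beta-lactamase substrate was applied for 2 h and fluorescence recorded.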

[11] = biological target: Peroxisome proliferator-activated receptor delta (Homo sapiens) (UniProt Q03181); experiment: qHTS assay to identify small molecule antagonists of the peroxisome proliferator-activated receptor delta (PPARd) signaling pathway (AID 743215; active = well fitted inhibition curve with a large enough effect in the signal ratio in the repeat runs, not every such curve was filed as active; the % refers to the signal ratio;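 note: cells stimulated with agonist L165041 at 300 nM final during compound exposure; series mostly up to about 62 µM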)
Method in brief: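 Agonist L165041 (300 nM final) added with compound to PPARd-bla HEK293H UAS-bla reporter cells; 17 h incubation at 37 C. Read-out: LiveBLAzer FRET substrate, 2 h at room temperature, fluorescence intensity.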

[12] = biological target: Bile acid receptor (Homo sapiens) (UniProt Q96RI1); experiment: qHTS assay to identify small molecule antagonists of the farnesoid-X-receptor (FXR) signaling pathway (AID 743217; active = well fitted inhibition curve with a large enough effect in the signal ratio in the repeat runs, not every such curve was filed as active; the % refers to the signal ratio)
Method in brief: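 Antagonist mode: chenodeoxycholic acid at 50 uM final stimulates a UAS-driven beta-lactamase reporter in HEK 293T FXR-bla cells during 16 h, 37C compound exposure. Read-out is FRET substrate fluorescence after 2 h at room temperature.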

[13] = qHTS assay to identify small molecule agonists of the farnesoid-X-receptor (FXR) signaling pathway - cell viability counter screen (AID 743218); note: nearly all actives have a fitted effect of over 45% in size
Method in brief: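 Viability counter screen in the same wells: CellTiter-Glo luminescence, 30 min room-temperature incubation, measured after the beta-lactamase read. Cells were GeneBLAzer FXR-UAS-bla HEK 293T, compound-treated 16 h at 37C.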

[14] = biological target: Bile acid receptor (Homo sapiens) (UniProt Q96RI1); experiment: qHTS assay to identify small molecule agonists of the farnesoid-X-receptor (FXR) signaling pathway (AID 743220; active = well fitted activation curve with a large enough effect in the signal ratio in the repeat runs, not every such curve was filed as active; the % refers to the signal ratio)
Method in brief: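 FXR-UAS-bla HEK 293T cells carrying a UAS-driven beta-lactamase reporter were plated for 5 h at 37C/5% CO2, then exposed to DMSO-dissolved Tox21 10K compounds for 16 h at 37C. A LiveBLAzer B/G FRET substrate was loaded for 2 h at room temperature before fluorescence reading.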

[15] = qHTS assay to identify small molecule antagonists of the farnesoid-X-receptor (FXR) signaling pathway - cell viability counter screen (AID 743221; active = well fitted cell-killing curve with a large enough effect in the repeat runs, not every such curve was filed as active; note: nearly all actives have a fitted effect of over 50% in size)
Method in brief: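 In GeneBLAzer FXR-UAS-bla HEK 293T cells stimulated with 50 uM chenodeoxycholic acid (final), compounds acted for 16 h at 37 C. Viability was assessed afterwards by CellTiter-Glo luminescence.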

[16] = qHTS assay to identify small molecule antagonists of the peroxisome proliferator-activated receptor gamma (PPARg) signaling pathway - cell viability counter screen (AID 743194); note: nearly all actives have a fitted effect of over 55% in size
Method in brief: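 Cytotoxicity counter screen in PPARg-bla HEK293H cells, same wells as reporter assay. Compounds plus 50 nM rosiglitazone (final) for 17 h at 37 C, then viability read by CellTiter-Glo luminescence.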

[17] = qHTS assay to identify small molecule antagonists of the peroxisome proliferator-activated receptor delta (PPARd) signaling pathway - cell viability counter screen (AID 743213); note: nearly all actives have a fitted effect of over 50% in size
Method in brief: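 In this counter screen, HEK293H cells carrying a UAS-beta-lactamase reporter are co-treated with test compounds and 300 nM L165041 (final) for 17 h at 37 C; cell viability is quantified by CellTiter-Glo luminescence.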

[18] = biological target: Vitamin D3 receptor (Homo sapiens) (UniProt P11473); experiment: qHTS assay to identify small molecule agonists of the vitamin D receptor (VDR) signaling pathway (AID 743222; calls by dose curve)
Method in brief: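 Agonist mode, beta-lactamase reporter: fluorescence from LiveBLAzer B/G FRET substrate (2 h, room temperature) read after 16 h compound treatment at 37 C of VDR-bla cells, which were pre-incubated 4 h after seeding.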

[19] = biological target: Vitamin D3 receptor (Homo sapiens) (UniProt P11473); experiment: qHTS assay to identify small molecule antagonists of the vitamin D receptor (VDR) signaling pathway (AID 743223; active = well fitted inhibition curve with a large enough effect in the signal ratio in the repeat runs, not every such curve was filed as active; the % refers to the signal ratio)
Method in brief: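 Agonist 1alpha,25-dihydroxyvitamin D3 (3 nM in well) was added with each compound to VDR-bla cells preincubated 4 h. Cells stood 16 h at 37C, then FRET substrate 2 h at room temperature; fluorescence intensity recorded.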

Measured: Potency

Bile acid receptor (Homo sapiens), sequence (Q96RI1 whole entry, looked up): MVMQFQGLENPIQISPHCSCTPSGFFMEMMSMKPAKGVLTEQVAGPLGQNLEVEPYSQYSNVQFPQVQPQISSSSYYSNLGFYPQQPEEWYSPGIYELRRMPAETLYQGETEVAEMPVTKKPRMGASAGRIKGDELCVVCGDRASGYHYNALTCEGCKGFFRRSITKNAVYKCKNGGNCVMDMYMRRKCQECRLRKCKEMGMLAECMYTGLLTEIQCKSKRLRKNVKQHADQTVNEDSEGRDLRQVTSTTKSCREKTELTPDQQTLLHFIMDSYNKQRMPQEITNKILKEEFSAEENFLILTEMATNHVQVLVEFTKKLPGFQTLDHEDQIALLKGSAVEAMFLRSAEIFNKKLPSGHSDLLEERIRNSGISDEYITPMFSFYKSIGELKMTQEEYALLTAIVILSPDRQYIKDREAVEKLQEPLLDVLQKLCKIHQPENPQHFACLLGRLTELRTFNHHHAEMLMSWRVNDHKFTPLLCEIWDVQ
Peroxisome proliferator-activated receptor gamma (Homo sapiens), sequence (P37231 whole entry, looked up): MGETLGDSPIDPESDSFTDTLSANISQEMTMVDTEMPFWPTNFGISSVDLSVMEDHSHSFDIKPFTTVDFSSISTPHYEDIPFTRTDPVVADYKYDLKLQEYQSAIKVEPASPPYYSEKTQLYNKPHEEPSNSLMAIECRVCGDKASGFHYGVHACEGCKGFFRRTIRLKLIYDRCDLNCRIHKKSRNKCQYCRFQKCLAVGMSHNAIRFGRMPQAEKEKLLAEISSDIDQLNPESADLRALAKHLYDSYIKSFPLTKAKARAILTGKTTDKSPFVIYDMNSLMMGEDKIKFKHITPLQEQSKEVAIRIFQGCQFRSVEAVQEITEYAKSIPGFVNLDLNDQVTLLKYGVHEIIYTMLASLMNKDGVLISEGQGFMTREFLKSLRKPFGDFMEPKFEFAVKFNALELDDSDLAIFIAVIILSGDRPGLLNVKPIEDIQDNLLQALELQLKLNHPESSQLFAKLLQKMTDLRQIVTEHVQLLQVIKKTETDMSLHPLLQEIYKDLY
Aryl hydrocarbon receptor (Homo sapiens), sequence (P35869 whole entry, looked up): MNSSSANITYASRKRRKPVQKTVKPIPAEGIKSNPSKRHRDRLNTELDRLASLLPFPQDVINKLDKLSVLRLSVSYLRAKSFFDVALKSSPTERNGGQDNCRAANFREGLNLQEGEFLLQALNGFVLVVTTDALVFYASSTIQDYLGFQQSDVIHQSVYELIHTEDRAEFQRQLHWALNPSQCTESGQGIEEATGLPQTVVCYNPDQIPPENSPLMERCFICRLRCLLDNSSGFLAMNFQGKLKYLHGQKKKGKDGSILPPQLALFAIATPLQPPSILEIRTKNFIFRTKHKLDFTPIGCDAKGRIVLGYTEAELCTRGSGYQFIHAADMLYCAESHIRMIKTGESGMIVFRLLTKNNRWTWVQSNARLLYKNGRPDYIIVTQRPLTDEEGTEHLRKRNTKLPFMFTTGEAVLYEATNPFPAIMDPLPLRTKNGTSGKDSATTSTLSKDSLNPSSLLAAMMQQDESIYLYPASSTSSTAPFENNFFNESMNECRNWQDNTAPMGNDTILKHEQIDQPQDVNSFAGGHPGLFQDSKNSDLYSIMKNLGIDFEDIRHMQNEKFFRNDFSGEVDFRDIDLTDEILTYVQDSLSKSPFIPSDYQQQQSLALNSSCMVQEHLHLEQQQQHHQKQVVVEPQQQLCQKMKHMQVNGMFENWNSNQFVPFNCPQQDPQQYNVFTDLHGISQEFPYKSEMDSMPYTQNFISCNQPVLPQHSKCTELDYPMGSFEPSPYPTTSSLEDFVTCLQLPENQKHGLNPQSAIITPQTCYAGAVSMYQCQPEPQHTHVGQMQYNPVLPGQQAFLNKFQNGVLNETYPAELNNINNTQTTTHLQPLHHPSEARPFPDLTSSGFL
Peroxisome proliferator-activated receptor delta (Homo sapiens), sequence (Q03181 whole entry, looked up): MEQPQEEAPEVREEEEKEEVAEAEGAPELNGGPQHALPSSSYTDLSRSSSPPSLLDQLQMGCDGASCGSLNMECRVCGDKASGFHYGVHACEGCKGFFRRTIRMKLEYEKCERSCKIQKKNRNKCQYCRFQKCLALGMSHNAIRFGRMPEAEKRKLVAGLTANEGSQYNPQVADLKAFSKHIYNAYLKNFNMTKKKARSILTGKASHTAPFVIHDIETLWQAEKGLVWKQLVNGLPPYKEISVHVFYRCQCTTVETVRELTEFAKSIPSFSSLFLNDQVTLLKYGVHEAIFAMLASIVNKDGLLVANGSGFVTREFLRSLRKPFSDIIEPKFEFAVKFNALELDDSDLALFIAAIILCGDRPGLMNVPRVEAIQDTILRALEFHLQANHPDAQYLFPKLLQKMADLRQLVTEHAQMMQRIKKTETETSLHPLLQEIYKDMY
Vitamin D3 receptor (Homo sapiens), sequence (P11473 whole entry, looked up): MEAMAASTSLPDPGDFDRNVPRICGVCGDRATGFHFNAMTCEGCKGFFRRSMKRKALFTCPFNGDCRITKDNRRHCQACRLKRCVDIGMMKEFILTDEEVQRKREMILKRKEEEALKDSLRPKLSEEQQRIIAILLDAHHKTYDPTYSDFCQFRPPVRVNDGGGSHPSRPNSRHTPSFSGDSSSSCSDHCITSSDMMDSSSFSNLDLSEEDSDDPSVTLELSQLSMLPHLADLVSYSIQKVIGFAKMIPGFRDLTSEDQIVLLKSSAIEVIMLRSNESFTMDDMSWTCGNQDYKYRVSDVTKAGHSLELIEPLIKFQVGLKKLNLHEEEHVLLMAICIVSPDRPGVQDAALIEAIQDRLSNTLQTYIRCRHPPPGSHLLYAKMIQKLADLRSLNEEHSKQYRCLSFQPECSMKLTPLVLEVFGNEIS

FC(F)OC(Cl)C(F)(F)F (configuration not stated)
inactive: [1] | [2] | [3] | [4] | [5] | [6] | [7] | [8] | [9] | [10] | [11] | [12] | [13] | [14] | [15]

Cc1cccn2c(=O)c(-c3nnn[nH]3)cnc12
inactive: [1] | [2] | [3] | [4] | [16] | [5] | [6] | [7] | [8] | [9] | [10] | [17] | [15]

N=c1nc(N2CCCCC2)cc(N)n1O
inactive: [1] | [2] | [3] | [4] | [16] | [5] | [6] | [7] | [9] | [10] | [17] | [11] | [12] | [13] | [14] | [15]

CCO/C([O-])=N/c1c[n+](N2CCOCC2)no1
inactive: [1] | [2] | [3] | [16] | [5] | [6] | [7] | [8] | [9] | [17] | [11] | [12] | [13] | [14] | [15] | [18] | [19]

CC(C)OC(=O)c1ccccc1
inactive: [1] | [2] | [3] | [16] | [5] | [6] | [7] | [8] | [9] | [10] | [17] | [13] | [15] | [18]

OC1CCCCC1c1ccccc1 (configuration not stated)
inactive: [1] | [2] | [3] | [16] | [5] | [6] | [7] | [8] | [9] | [17] | [11] | [13] | [15] | [18] | [19]

CO/N=C(/C(=O)N[C@@H]1C(=O)N2C(C(=O)OCOC(=O)C(C)(C)C)=C(C)CS[C@H]12)c1csc(N)n1
inactive: [1] | [2] | [3] | [16] | [5] | [6] | [7] | [8] | [9] | [10] | [17] | [11] | [12] | [13] | [14] | [15] | [18]

C1CN(CCOCCN2CCOCC2)CCO1
inactive: [1] | [2] | [3] | [4] | [5] | [6] | [7] | [8] | [9] | [17] | [13] | [15] | [18] | [19]

O=C(O)Cc1ccc(CCNS(=O)(=O)c2ccc(Cl)cc2)cc1
inactive: [1] | [2] | [3] | [4] | [16] | [5] | [6] | [8] | [9] | [10] | [17] | [11] | [12] | [13] | [14] | [15]
